Source: PubChem BioAssay
D1 agonist: Allosteric Agonists of the Human D1 Dopamine Receptor: qHTS. HEK293 T-REx D1 cells, calcium flux, agonist mode. AID 504660, 2011. activation, % at 2 µM. D(1A) dopamine receptor (Homo sapiens), P21728. actives 1% (n = 360,000); in the data active means activation above about 30%
Target sequence (P21728 whole entry, looked up): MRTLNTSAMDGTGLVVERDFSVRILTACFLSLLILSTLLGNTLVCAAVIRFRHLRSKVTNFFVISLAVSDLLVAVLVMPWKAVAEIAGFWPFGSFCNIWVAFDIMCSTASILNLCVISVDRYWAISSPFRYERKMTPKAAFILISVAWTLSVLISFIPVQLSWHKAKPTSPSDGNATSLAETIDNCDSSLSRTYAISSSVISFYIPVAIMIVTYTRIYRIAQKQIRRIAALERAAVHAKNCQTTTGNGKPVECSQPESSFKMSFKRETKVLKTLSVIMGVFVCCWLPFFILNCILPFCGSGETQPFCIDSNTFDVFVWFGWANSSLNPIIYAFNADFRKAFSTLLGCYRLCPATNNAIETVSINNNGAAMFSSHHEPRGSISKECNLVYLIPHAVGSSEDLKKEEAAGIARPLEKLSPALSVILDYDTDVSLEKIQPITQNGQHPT
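Inducible HEK293 T-REx D1 cells, force-coupled to calcium signalling, were plated at 4000 cells/well with tetracycline and held overnight at 30 C. After no-wash calcium dye loading, compound-evoked calcium rise over 180 s flagged agonists.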
D1 PAM: Potentiators of Human D1 Dopamine Receptor: qHTS; D(1A) dopamine receptor (Homo sapiens), P21728; HEK293 TREx D1 cells, calcium flux, dopamine EC20 potentiation; potentiation, % at 10 µM; actives 0.036% (n = 360,000); in the data active means potentiation above about 30%
D3 ag: qHTS of D3 Dopamine Receptor Agonist: qHTS; D3R DiscoveRx beta-arrestin cells, luminescence, 90 min; max activation, %; actives 0.58% (n = 410,000); AID 652048, 2013; D(3) dopamine receptor (Homo sapiens), P35462; in the data active means max activation above about 30%
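Cells at 1500/well, incubated overnight, then treated with pinned compounds (dopamine as control) for 90 min at 37 degrees C. DiscoveRx reagent added for 30 - 60 minutes at room temperature; luminescence read.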
D1 antag: Antagonist of Human D 1 Dopamine Receptor: qHTS; D(1A) dopamine receptor (Homo sapiens), P21728; HEK293 TREx D1 cells, calcium flux, dopamine EC80; active compounds read low; activity change, negative = inhibition, % at 10 µM; actives 3.2% (n = 360,000); AID 504652, 2011; in the data active means activity change below about -30%
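Tetracycline-induced HEK293 Trex D1 cells, force-coupled to calcium, dye-loaded; compounds added and read 180 s, then EC80 dopamine added and calcium flux tracked kinetically another 180 s.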
D3 antag: qHTS of D3 Dopamine Receptor Antagonist: qHTS; D(3) dopamine receptor (Homo sapiens), P35462; D3R cells, DiscoveRx beta-arrestin luminescence, antagonist mode; active compounds read low; max response, negative = inhibition, %; actives 2.5% (n = 360,000); in the data active means max response below about -50%; inconclusive means no clear call, values can overlap the other calls
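Cells plated overnight at 1500 cells/well, then exposed to library compounds with dopamine controls for 90 minutes at 37 degrees C. DiscoveRx reagent added for 30–60 minutes at room temperature; luminescence read, quantitative HTS format.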
Hits are given with their value; ! = not confirmed by another sample. Compounds with a hit are over-represented: about 6% of the library has one in this group of screens.

For CCOc1ccc(CC(=O)C2C(=O)CC(C)(C)CC2=O)cc1OCC the results were D1 agonist inactive, D1 PAM inactive, D3 ag inactive, D1 antag inactive and D3 antag inactive.
For COc1cc(C(=O)N(CCCN(C)C)c2nc3c(OC)cccc3s2)cc(OC)c1OC the results were D1 agonist inactive, D1 PAM inactive, D3 ag inactive and D1 antag inactive.
Screening COC(=O)C1Cc2ccccc2CN1S(=O)(=O)c1ccc(F)cc1 (centres undefined) returned D1 agonist inactive, D1 PAM inactive, D3 ag inactive, D1 antag -36 and D3 antag inconclusive.
Screening Cn1c(=O)n(C)c2cc([N+](=O)[O-])c(N3CCN(C(=O)c4cccc(Cl)c4)CC3)cc21 returned D1 agonist inactive, D1 PAM inactive, D3 ag inactive, D1 antag inactive and D3 antag -59.8.
O=C(CN1CCc2ccccc2C1)Nc1ccc(Br)cc1 was read as D1 agonist inactive, D1 PAM inactive, D3 ag inactive, D1 antag inactive and D3 antag -52.
CCCCn1c(N)c(NCC(C)C)c(=O)[nH]c1=O was read as D1 agonist inactive, D1 PAM inactive, D3 ag inactive, D1 antag -46.4 and D3 antag inactive.
`COc1cc(COCC(O)CN2CCc3ccccc3C2)cc(OC)c1OC` (centres undefined) gave D1 agonist inactive, D1 PAM inactive, D3 ag inactive, D1 antag inactive and D3 antag -85.
Brc1ccc(-c2csc(Nc3nc(-c4ccc(Br)cc4)cs3)n2)cc1 was read as D1 agonist inactive, D1 PAM inactive, D3 ag inactive, D1 antag -30.1 and D3 antag inactive.
Screening Cc1ccc(-c2cn3c(n2)SCC3)cc1 returned D1 agonist inactive, D1 PAM inactive, D3 ag inactive, D1 antag inactive and D3 antag inactive.
`O=C(CSc1nc2ccccc2nc1Cc1ccccc1F)Nc1cccc(C(F)(F)F)c1` gave D1 agonist inactive, D1 PAM inactive, D3 ag inactive and D1 antag inactive.
`Cc1cc(=O)n2c(C(=O)Nc3ccc(Br)cc3)c(C(=O)Nc3ccccc3)sc2n1` gave D1 agonist inactive, D1 PAM inactive, D3 ag inactive and D1 antag inactive.
CCOC(=O)C1=c2s/c(=C\c3ccncc3)c(=O)n2C(N)=C(C(=O)OC)C1c1ccncc1 (centres undefined) was read as D1 agonist inactive, D1 PAM inactive, D3 ag inactive, D1 antag inactive and D3 antag inactive.
`Cc1ccc(C(=O)Nc2cccc(C(=O)OCc3cc(=O)n4nc(C5CC5)sc4n3)c2)cc1` gave D1 agonist 33, D1 PAM inactive, D3 ag inactive and D1 antag inactive.
For Cc1nnsc1C(=O)Nc1ccc(S(=O)(=O)N2CCC(C)CC2)cc1 the results were D1 agonist inactive, D1 PAM inactive, D3 ag inactive, D1 antag -48.4 and D3 antag inactive.
Cc1ccc(Nc2nc(N)nc(CSc3nc4ccccc4s3)n2)cc1 was read as D1 agonist inactive, D1 PAM inactive, D3 ag 45!, D1 antag inactive and D3 antag inactive.
Screening CCCCCNC(=O)c1c[nH]c2ccc(S(=O)(=O)N3CCC(C)CC3)cc2c1=O returned D1 agonist inactive, D1 PAM inactive, D3 ag inactive and D1 antag inactive.
CCc1ccc(S(=O)(=O)Nc2cc(SCC(=O)O)c(O)c3ccccc23)cc1 was read as D1 agonist inactive, D1 PAM inactive, D3 ag inactive, D1 antag inactive and D3 antag -63.
Screening CCCCC(CC)CNC(=O)CN(C)S(=O)(=O)c1ccc2c(c1)c(=O)n(C)c(=O)n2C (centres undefined) returned D1 agonist inactive, D1 PAM inactive, D3 ag inactive and D1 antag inactive.
`C=CCn1c(O)c(C2=c3ccccc3=NC2=O)c2ccccc21` gave D1 agonist inactive, D1 PAM inactive, D3 ag inactive, D1 antag inactive and D3 antag -65.
CN1CCN(NC(=O)CN2C(=O)/C(=C/c3ccccc3Cl)SC2=S)CC1 was read as D1 agonist inactive, D1 PAM inactive, D3 ag inactive, D1 antag inactive and D3 antag -64.5.
For COc1cccc(NC(=O)c2ccc3c(=O)n4nc(Nc5ccccc5OC)sc4nc3c2)c1 the results were D1 agonist inactive, D1 PAM inactive, D3 ag inactive and D1 antag inactive.
CN(C)CCCN(Cc1ccccc1)C(=S)Nc1ccc(F)c(Cl)c1 was read as D1 agonist 35, D1 PAM inactive, D3 ag inactive, D1 antag -34 and D3 antag inactive.
O=C1CCCC(=O)N1c1ccc(N2CCN(c3ccc([N+](=O)[O-])cc3)CC2)c([N+](=O)[O-])c1 was read as D1 agonist inactive, D1 PAM inactive and D1 antag inactive.
Screening CC(=O)c1ccc(S(=O)(=O)N2Cc3ccccc3CC2C(=O)O)cc1 (centres undefined) returned D1 agonist inactive, D1 PAM inactive, D3 ag inactive, D1 antag inactive and D3 antag inactive.
COc1ccc(-c2nnc(SCc3ccccn3)n2C)cc1 was read as D1 agonist inactive, D1 PAM inactive, D3 ag inactive, D1 antag inactive and D3 antag inactive.
`Cn1c(CCCCCN)nc2ccccc21` gave D1 agonist inactive, D1 PAM inactive, D3 ag inactive, D1 antag inactive and D3 antag -64.
Screening COc1cccc(Nc2sc(C(=O)c3ccc(F)cc3)c(N)c2C(=O)NCc2ccc(C)cc2)c1 returned D1 agonist inactive, D1 PAM inactive, D3 ag inactive and D1 antag inactive.
Screening CC(Oc1ccccc1)C(=O)OCC(=O)Nc1sccc1C(N)=O (centres undefined) returned D1 agonist inactive, D1 PAM inactive, D3 ag inactive, D1 antag -34 and D3 antag inactive.
`CCN(CC)CCOC(=O)c1ccc(NC(=O)c2nn(-c3ccc(C)cc3)c(=O)c3c2c2ccccc2n3C)cc1` gave D1 agonist inactive, D1 PAM inactive, D3 ag inactive and D1 antag inactive.
For CCCn1c(=N)c(C(=O)NC2CCCC2)cc2c(=O)n3cc(C)ccc3nc21 the results were D1 agonist inactive, D1 PAM inactive, D3 ag inactive and D1 antag inactive.
For Cc1cc(OCc2cc(C(=O)NCCN3CCCCC3CO)no2)cc(C)c1Cl (centres undefined) the results were D1 agonist 35, D1 PAM inactive, D3 ag inactive, D1 antag -44 and D3 antag inactive.
